Results on 20 compounds are retold here after PubChem BioAssay (NCI).

Assay [1] is described as follows: NCI Yeast Anticancer Drug Screen. Data for the rad50 strain (AID 155).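 Also: 0% = growth of vehicle-only cultures of the same strain.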 The note with it: S. cerevisiae rad50 strain growth inhibition; at 50.0 µM; stronger effect = higher value. The method in brief: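 Inhibition values express reduced yeast growth in compound-treated cultures relative to vehicle-treated controls.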
Assay [2] in a line: NCI Yeast Anticancer Drug Screen. Data for the mec2-1 strain (AID 157). Particulars: S. cerevisiae mec2-1 strain, at 50.0 µM, stronger effect = higher value. The method in brief: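 Compounds were applied to mec2-1 yeast cells. Their growth was then compared with that of vehicle-treated cultures to give growth inhibition.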
Assay [3] in a line: NCI Yeast Anticancer Drug Screen. Data for the sgs1 mgt1 strain (AID 161).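 Also: 0% = growth of cultures given vehicle only.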 The note with it: S. cerevisiae sgs1 mgt1 strain, at 50.0 µM, stronger effect = higher value. A digest of the protocol: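 Growth of a repair-deficient yeast mutant was monitored after compound treatment and expressed as inhibition relative to vehicle-treated cultures.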
Assay [4] is described as follows: NCI Yeast Anticancer Drug Screen. Data for the cln2 rad14 strain (AID 165).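 Also: 0% = growth equal to vehicle treated cultures.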 Particulars: S. cerevisiae cln2 rad14 strain, at 50.0 µM, stronger effect = higher value. The method in brief:
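Strain: cln2 rad14 yeast, altered in cell cycle control and DNA damage repair. Read-out: growth inhibition vs vehicle.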

Assay [5] is described as follows: NCI Yeast Anticancer Drug Screen. Data for the bub3 strain (AID 167). Particulars: S. cerevisiae bub3 mutant strain, at 50.0 µM, stronger effect = higher value. A digest of the protocol:
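Steps: expose the mutant yeast strain to compound; grow alongside vehicle-treated cultures; measure growth; express inhibition against the vehicle cultures.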

The nature of assay [6]: NCI Yeast Anticancer Drug Screen. Data for the mlh1 rad18 strain (AID 175). The note with it: S. cerevisiae mlh1 rad18 strain growth inhibition; at 50.0 µM; stronger effect = higher value. A digest of the protocol:
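A repair-deficient yeast strain is exposed to test compound, and growth is scored relative to vehicle-treated controls.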

Structures are written as SMILES. This is part of a sample that, as a whole, favours compounds with a hit. Of some 79,000 tested, about 15% had one in any assay. Unmarked numbers belong to inactive results. Activity calls are given as the source filed them. Rule as the data show it: active = growth inhibition above about 70%; inactive = the rest.

Regarding `c1ccc2c(c1)NC(C1OC3CCCN3C1C1Nc3ccccc3S1)S2` (stereo not given), the growth inhibition was -43.2% in assay [1]; -6% in assay [2]; -28.6% in assay [3]; -1.5% in assay [4]; -14.1% in assay [5]; -24.4% in assay [6].

On to `CN=C(NN)NS(=O)(=O)c1cc(C)c(Cl)cc1S`, for which the growth inhibition in assay [1] was -12.6%; in assay [2], -22.8%; in assay [3], -11.7%; in assay [4], -10.9%; in assay [5], 3.4%; in assay [6], 7.05%.

Take `Cc1nc(N)nc(C)c1N=Nc1ccccc1Br`: the growth inhibition in assay [1] was 2%; in assay [2], 3.75%; in assay [3], 2.35%; in assay [4], -42.2%; in assay [5] it was 5.35%; in assay [6], -6.25%.

On to `CCOC(=O)c1c(C(=O)OCC)c(C)n(/N=N/n2c(C)c(C(=O)OCC)c(C(=O)OCC)c2C)c1C`, for which the growth inhibition is 29.3% in assay [1]; 9.75% in assay [2]; 23.6% in assay [3]; 26.3% in assay [4]; -1.45% in assay [5]; 12.8% in assay [6].

`O=C(NCCNCCNC(=O)C(F)(F)F)C(F)(F)F`: the growth inhibition was -9.75% in assay [1]; -16.9% in assay [2]; -4.4% in assay [3]; 12.8% in assay [4]; -1.5% in assay [5]; -41.6% in assay [6].

With `CSc1cccc(NC(=O)/C=C/C(=O)O)c1`, the growth inhibition in assay [1] is -3.05%; in assay [2] it was 5.1%; in assay [3], 16.3%; in assay [4], -58.5%; in assay [5], 6.65%; in assay [6], -0.9%.

In the case of `CCOC(=O)COc1ccc(Cc2ccc3c(c2)OCO3)cc1C`, the growth inhibition in assay [1] was -0.7%; in assay [2] it was 3.1%; in assay [3], -2.45%; in assay [4], -6.05%; in assay [5], 16.2%; in assay [6] it was 0.9%.

Turning to `CCOC(=O)C(=NNc1cc(OC)c(Cl)cc1OC)C(=O)OCC`, the growth inhibition is 8.25% in assay [1]; -9.95% in assay [2]; -7.4% in assay [3]; -25.4% in assay [4]; 1.7% in assay [5]; 6.05% in assay [6].

For the compound `COc1ccc(-c2c(N)nc(=S)[nH]c2C(=O)O)cc1`, the growth inhibition is -8.65% in assay [1]; 9.85% in assay [2]; -9.15% in assay [3]; -21.2% in assay [4]; 8.75% in assay [5]; -17.7% in assay [6].

Turning to `Cc1cc(NS(=O)(=O)c2ccc(NC(=O)c3cccc4c(N)c5ccccc5nc34)cc2)no1`, the growth inhibition in assay [1] was 34.1%; in assay [2], 14.9%; in assay [3], 29.3%; in assay [4], 39.5%; in assay [5] it was 3.85%; in assay [6] it was 37%.

As to `CCN1/C(=C/C=C/C=C/c2oc3ccccc3[n+]2CC)Oc2ccccc21`, the growth inhibition was 34% in assay [1]; 5.6% in assay [2]; 10.1% in assay [3]; 36.8% in assay [4]; 0.2% in assay [5]; 17.2% in assay [6].

As for `CCN(CC)CCn1[nH]c2c3ccc(=O)cc3sc3c(NCCN)ccc1c32`, the growth inhibition in assay [1] is 13.3%; in assay [2] it was -3.35%; in assay [3], -12.7%; in assay [4] it was -5.55%; in assay [5] it was 2.5%; in assay [6], -2.4%.

In the case of `O=[N+]([O-])c1cccc2nc3ccccc3c(NCCc3ccccn3)c12`, the growth inhibition in assay [1] is 13.3%; in assay [2] it was -19.9%; in assay [3], 20.6%; in assay [4], -32.4%; in assay [5] it was -17.1%; in assay [6], 13.8%.

On to `CC1=CC(=O)C(=Ic2ccccc2)C(=O)O1`, for which the growth inhibition is 11.2% in assay [1]; -8.25% in assay [2]; 4.6% in assay [3]; 9.65% in assay [4]; -3.85% in assay [5]; 14.6% in assay [6].

With `Cn1c2ccccc2c2ccc3c(c21)C(=O)NC3=O`, the growth inhibition in assay [1] is 15.6%; in assay [2] it was 10.7%; in assay [3], -7.75%; in assay [4], -7.7%; in assay [5] it was -21.9%; in assay [6], 13.3%.

For `O=c1[nH][nH]c(=O)c2c1ncn2Cc1ccccc1`, the growth inhibition was 34.9% in assay [1]; -17% in assay [2]; 1.7% in assay [3]; -49.5% in assay [4]; -14.9% in assay [5]; -25.5% in assay [6].

Consider `CSc1nc(SC)c(Cl)c(C(Cl)Cl)n1`, for which the growth inhibition in assay [1] is 32.2%; in assay [2], 59.2%; in assay [3] it was 68.8%; in assay [4], 7.3%; in assay [5], 74.8% (active); in assay [6], 75% (active).

Regarding `CCOc1ccccc1NC(=S)NC(=O)CCc1ccccc1`, the growth inhibition in assay [1] is -12.9%; in assay [2], 14.2%; in assay [3] it was 41.9%; in assay [4] it was -35%; in assay [5], 31.6%; in assay [6] it was 21.8%.

On to `COC(=N)CC(=O)C(C)(C)C`, for which the growth inhibition in assay [1] is -6.4%; in assay [2] it was -15.9%; in assay [3] it was -13.7%; in assay [4], -9.65%; in assay [5] it was -6.25%; in assay [6] it was -7.2%.

`CC12CC3(C)CC(C)(C1)CC(C(NC(C)(C)C)C(=O)O)(C2)C3` (stereo not given): the growth inhibition in assay [1] was 16.8%; in assay [2], 20.1%; in assay [3], 11.9%; in assay [4] it was 5.7%; in assay [5], 18.9%; in assay [6], 21.2%.
